Assay outcomes deposited in PubChem BioAssay by several laboratories.
D1 allo mod: D1 dopamine receptor (human) allosteric modulation; P21728; HEK293 D1, CRE-luciferase, dopamine EC30 potentiation; actives deviate in either direction; B-score at 10 µM; 58,000 compounds, 5.9% hits; AID 641;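 active = luminescence count or its row- and column-corrected plate score outside the 99.7% band of the plate's sample wells, on either side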
Target sequence (P21728 whole entry, looked up): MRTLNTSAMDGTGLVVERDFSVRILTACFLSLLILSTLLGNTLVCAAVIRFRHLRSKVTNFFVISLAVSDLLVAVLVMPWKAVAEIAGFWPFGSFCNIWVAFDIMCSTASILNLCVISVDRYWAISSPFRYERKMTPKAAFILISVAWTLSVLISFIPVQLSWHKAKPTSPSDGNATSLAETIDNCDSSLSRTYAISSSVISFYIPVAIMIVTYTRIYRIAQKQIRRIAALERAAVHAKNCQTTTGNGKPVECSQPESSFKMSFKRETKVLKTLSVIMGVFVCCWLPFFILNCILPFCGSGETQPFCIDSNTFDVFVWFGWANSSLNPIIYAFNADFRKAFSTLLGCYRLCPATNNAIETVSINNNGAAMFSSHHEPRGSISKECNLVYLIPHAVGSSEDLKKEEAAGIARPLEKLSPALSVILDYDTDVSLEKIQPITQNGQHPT
EphB4 ephrin blk: blocks human EphB4 binding to ephrin-B2 | inhibition, % at 7 µM | EphB4 LBD / TNYL-RAW-Alexa532 peptide, fluorescence polarization | AID 720 | 97,000 compounds, 0.15% hits;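 active = inhibition above the screen-wide mean inhibition plus 3 SD, cut at about 15% in these data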;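 note: 0% = DMSO wells and 100% = excess unlabeled TNYL-RAW peptide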
DAT uptake mod: modulates human dopamine transporter uptake under cocaine | B-score at 10 µM | AID 449768 | 110,000 compounds, 1.3% hits | LLC-PK1 hDAT cells, [14C]-dopamine uptake with cocaine IC80; actives deviate in either direction;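 active = Z score or B-score, a plate-position-corrected score, falls beyond the plate's 99.7% confidence bounds, in either direction; inactive = both scores lie inside the 99.7% bounds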;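 note: scored against the spread of the other compound wells on the same plate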
D1 mod confirm: D1 receptor (human) allosteric modulation, confirmed; shares compounds with D1 allo mod; HEK293 D1 CRE-luciferase, dopamine EC30 potentiation; hits give high values; luminescence at 10 µM; 2,200 compounds, 88% hits;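 active = luminescence in either of two replicates above the same-plate mean plus 3 SD of the low-dose dopamine control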
D1 ag no DA: D1 (human) signaling in absence of dopamine. shares compounds with D1 allo mod. 1,900 compounds, 0.8% hits. HEK293 D1 CRE-luciferase, luminescence, no dopamine; hits give high values. luminescence at 10 µM; in the data active = luminescence above about 3900
Isoprot counter: alters isoproterenol CRE-luciferase response in HEK293 cells; shares compounds with D1 allo mod; HEK293 D1 CRE-luciferase, isoproterenol EC30 counter-screen; calls only at 10 µM; 2,200 compounds, 63% hits;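 active = luminescence in either replicate above plate mean of wells with a partly effective reference agonist dose plus 3 SD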;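 note: isoproterenol raises cAMP through native beta-adrenoceptor Gs so signal bypasses D1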
Active calls of the source: *; i = inactive; . = no result given; + = active, no number. Only a selection was taken, and hits are over-represented in it overall.

SMILES | D1 allo mod | EphB4 ephrin blk | DAT uptake mod | others
Cc1c(C(=O)N2CCC3(CC2)OCCO3)sc2ncnc(N3CCN(c4ccccn4)CC3)c12 | -6.7* | . | 1.1
CCn1nc(-c2ccccc2)nc2c(=O)n(C)c(=O)nc1-2 | -8.7* | . | -0.018
CCCCn1c(O)c(C(CC)=NCc2ccc3c(c2)OCO3)c(=O)[nH]c1=O | 7.4* | 1 | -0.81 | D1 mod confirm=12520*;D1 ag no DA=1728;Isoprot counter=+
O=C(c1sc2ccccc2c1Cl)N1CCC2(CC1)OCCO2 | -0.33 | -1 | 0.97
CCCCn1c(O)c(C=NC2CCCCC2N)c(=O)[nH]c1=O (stereo not given) | -0.83 | -2 | -8.8*
Cn1c(O)c(C(=O)c2ccccc2F)c(=O)n(C)c1=O | . | 8 | -1.4
COC(=O)C1=CO[C@H](C)[C@H]2CN3CC[C@@]4(C(=O)Nc5ccccc54)[C@@H]3C[C@H]12 | . | . | 0.36
C=CCN(CC=C)Cc1c[nH]c2ccccc12 | -5.6* | 2 | 0.13
CCN1C[C@@]2(COC)C3[C@@H](OC)[C@H]4[C@@H]1[C@@]3(C1C[C@@]3(O)[C@H](OC(=O)c5ccccc5)C1[C@]4(OC(C)=O)[C@@H](O)[C@H]3OC)[C@@H](OC)C[C@H]2O (stereo not given in full) | . | . | -1.9
C[C@H](N)CN1CCc2ccc(Br)cc21 | . | . | 0.058
COC(=O)C1=C(c2ccccc2)C[C@@H]2CC[C@H]1N2C(=O)NCCCOC(C)C | . | . | -0.31
COC(=O)[C@@H]1C[C@@]1(C)[C@@H](NP(=O)(c1ccccc1)c1ccccc1)c1ccccc1 | . | . | -0.99
c1ccc2c(CCNC3=NCCC3)c[nH]c2c1 | -2.7* | -3 | -0.017
Cc1ccc2c(c1)C1CN(C)CCC1N2S(=O)(=O)c1ccccc1 (stereo not given) | . | -7 | 0.27
COC(=O)C1=C(c2cccc(OC)c2OC)C[C@@H]2CC[C@H]1N2C(=O)NC1CCCCC1 | . | . | -0.77
Cn1c(O)c(C(=O)c2ccccc2)c(=O)n(C)c1=O | 8.4* | -7 | -0.022 | D1 mod confirm=6612;D1 ag no DA=1668;Isoprot counter=i
COC(=O)C1=C(c2cc3ccccc3o2)C[C@@H]2CC[C@H]1N2C(=O)NC(C)C | . | . | -0.38
Fc1ccc2c(c1)nnn2C1CCN(Cc2ccccc2)CC1 | -4.4* | 4 | 0.18
COC(=O)C1=C(c2cc3ccccc3o2)C[C@@H]2CC[C@H]1N2C(=O)NCc1ccc(C(F)(F)F)cc1 | . | . | -1.3
Cc1ccc2c(c1)[C@@H]1CN(C)CC[C@@H]1N2C(=O)Nc1cccc(C(F)(F)F)c1 | -4.8* | -6 | 0.64
OC[C@@H](O)CCl | . | . | 0.51
Fc1ccc2c(c1)nnn2C1CCN(Cc2nnnn2CCc2ccccc2)CC1 | -1.5 | -2 | 1.7
COCCCn1c(N)c(C(=O)OCCOC)c2nc3ccccc3nc21 | 0.52 | . | 0.93
CCN1CC=C(c2c[nH]c3ccccc23)CC1 | -0.2 | 9 | -1
COC(=O)C1=C(c2ccccc2)C[C@@H]2CC[C@H]1N2C(=O)NCCS(C)=O (stereo not given in full) | . | . | -0.2
SMILES | D1 allo mod | EphB4 ephrin blk | DAT uptake mod | others
CCCCCCn1c(O)c(C(C)=NC)c(=O)[nH]c1=O | . | 0 | 0.61
CCCCCCn1c(O)c(C=NC2CCCCC2N)c(=O)[nH]c1=O (stereo not given) | 0.06 | -5 | -0.74
Cc1ccc2nc3c(cc2c1)CC1(C(=O)N(C)C(=O)N(C)C1=O)C1CCCCN31 (stereo not given) | -0.05 | 13 | 2.9*
Cc1ccc2nc3c(cc2c1)CC1(C(=O)N(C)C(=O)N(C)C1=O)C1COCCN31 (stereo not given) | -0.42 | 3 | 0.23
Cc1ccc2c(c1)C1CN(C)CCC1N2C(=O)c1ccc(Br)o1 (stereo not given) | -3.1* | -1 | 0.38
CC(O)(CS(=O)(=O)c1cccc(C(F)(F)F)c1)C(=O)Nc1ccc(C(F)(F)F)cc1 (stereo not given) | . | 6 | 1.6
C=C1C(=O)O[C@@H]2C[C@@H](C)[C@@H]3C4OC4C(=O)[C@@]3(C)[C@@H](O)[C@H]12 (stereo not given in full) | . | . | -1.5
COC(=O)c1c(N)n(Cc2ccc(OC)cc2)c2nc3ccccc3nc12 | 7* | . | -1.1 | D1 mod confirm=8940*;D1 ag no DA=1728;Isoprot counter=+
CCOC(=O)c1cncn1C(C)c1ccccc1 (stereo not given) | -0.11 | . | 0.0068
Cc1ccc2c(c1)C1CN(C)CCC1N2C(=O)Nc1cccc(C(F)(F)F)c1 (stereo not given) | . | -3 | 1.7
CN1CCN(c2ncnc3ccc(Br)cc23)CC1 | -2.3 | -4 | -0.055
CCC1(c2ccc(N)cc2)CCC(=O)NC1=O (stereo not given) | . | . | -0.8
CCOC(=O)c1cc2c(cn1)[nH]c1ccccc12 | 16* | . | 2 | D1 mod confirm=15472*;D1 ag no DA=1484;Isoprot counter=+
Cc1nn(Cc2ccccc2)c(C)c1C(=O)OCC(=O)Nc1ccccc1SCC#N | 4.2* | 5 | 0.42 | D1 mod confirm=8752*;Isoprot counter=+
Cc1cc(OCC(=O)O)c2c3c(c(=O)oc2c1)CCCC3 | -0.47 | 3 | -0.52
COCCOC(=O)c1c(N)n(Cc2ccc(OC)cc2)c2nc3ccccc3nc12 | 6.3* | . | 0.76 | D1 mod confirm=12708*;D1 ag no DA=1440;Isoprot counter=+
COC(=O)C1=C(c2cc3ccccc3s2)C[C@@H]2CC[C@H]1N2C(=O)N1CCCCC1 | . | . | -0.047
COC(=O)C1=C(c2cc3ccccc3s2)C[C@@H]2CC[C@H]1N2C(=O)NC1CCCCC1 | . | . | 1.7
CC1Oc2cc3c(-c4c(O)cc(O)c5c(O)c6c(cc45)OC(C)C(C)C6=O)c(O)cc(O)c3c(O)c2C(=O)C1C (stereo not given) | . | . | -2.1
CN1CCC(N(C)c2ncnc3ccc(Br)cc23)CC1 | -4.3* | -1 | -0.14
O=C(Nc1ccc(Br)cc1)c1nn(C23CC4CC(CC(C4)C2)C3)cc1Br | . | -1 | 3*
CCOC(=O)c1c(N)n(Cc2ccc(OC)cc2)c2nc3ccccc3nc12 | 2.4 | 4 | 0.65
CCCCn1c(O)c(C(C)=NC(Cc2c[nH]c3ccccc23)C(=O)OC)c(=O)[nH]c1=O (stereo not given) | -0.68 | -5 | 2.7*
O[C@@H]1CCCN2CCc3c([nH]c4ccccc34)[C@H]12 | . | . | -0.8
CCCCn1c(O)c(C(CC)=Nc2ccc(C(=O)O)cc2)c(=O)[nH]c1=O | 0.6 | 7 | -1.2
SMILES | D1 allo mod | EphB4 ephrin blk | DAT uptake mod | others
CCN(CC)c1ccc(CN(C)CCc2ccc(OC)c(OC)c2)cc1 | . | 3 | 0.35
Cc1cc(OC(=O)c2ccco2)c2c3c(c(=O)oc2c1)CCCC3 | . | 15* | -0.011
Cc1nc2c(=O)n(C)c(=O)nc-2n(C)n1 | . | 0 | .
O/N=C/c1c[nH]c2ccccc12 | 0.065 | -9 | 0.44
COc1ccc(Cc2nccc3cc(OC)c(OC)cc23)cc1OC | 13* | . | 0.074 | D1 mod confirm=7016*;D1 ag no DA=2184;Isoprot counter=+
CCCNC(=O)N1[C@H]2CC[C@@H]1C(C(=O)OC)=C(c1ccccc1)C2 | . | . | -0.7
